# According to publication PMC4336329 (PLoS ONE, 2015):
# About 14,000 (4.5%) of roughly 310,000 compounds showed an effect of 50% or more. Effects have a minus sign here. This is one part of a sample in which strong results are shown more often than they occur.
# Biological target: human ether-à-go-go-related gene (hERG) potassium channel (human, UniProt Q12809)
# Experiment: primary screen, population patch clamp on CHO cells stably expressing hERG; higher = less effect of the substance
# 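Note: peak tail current of the secondary pulse compared with the same well before compound.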
# human ether-à-go-go-related gene (hERG) potassium channel, sequence (Q12809 whole entry, looked up): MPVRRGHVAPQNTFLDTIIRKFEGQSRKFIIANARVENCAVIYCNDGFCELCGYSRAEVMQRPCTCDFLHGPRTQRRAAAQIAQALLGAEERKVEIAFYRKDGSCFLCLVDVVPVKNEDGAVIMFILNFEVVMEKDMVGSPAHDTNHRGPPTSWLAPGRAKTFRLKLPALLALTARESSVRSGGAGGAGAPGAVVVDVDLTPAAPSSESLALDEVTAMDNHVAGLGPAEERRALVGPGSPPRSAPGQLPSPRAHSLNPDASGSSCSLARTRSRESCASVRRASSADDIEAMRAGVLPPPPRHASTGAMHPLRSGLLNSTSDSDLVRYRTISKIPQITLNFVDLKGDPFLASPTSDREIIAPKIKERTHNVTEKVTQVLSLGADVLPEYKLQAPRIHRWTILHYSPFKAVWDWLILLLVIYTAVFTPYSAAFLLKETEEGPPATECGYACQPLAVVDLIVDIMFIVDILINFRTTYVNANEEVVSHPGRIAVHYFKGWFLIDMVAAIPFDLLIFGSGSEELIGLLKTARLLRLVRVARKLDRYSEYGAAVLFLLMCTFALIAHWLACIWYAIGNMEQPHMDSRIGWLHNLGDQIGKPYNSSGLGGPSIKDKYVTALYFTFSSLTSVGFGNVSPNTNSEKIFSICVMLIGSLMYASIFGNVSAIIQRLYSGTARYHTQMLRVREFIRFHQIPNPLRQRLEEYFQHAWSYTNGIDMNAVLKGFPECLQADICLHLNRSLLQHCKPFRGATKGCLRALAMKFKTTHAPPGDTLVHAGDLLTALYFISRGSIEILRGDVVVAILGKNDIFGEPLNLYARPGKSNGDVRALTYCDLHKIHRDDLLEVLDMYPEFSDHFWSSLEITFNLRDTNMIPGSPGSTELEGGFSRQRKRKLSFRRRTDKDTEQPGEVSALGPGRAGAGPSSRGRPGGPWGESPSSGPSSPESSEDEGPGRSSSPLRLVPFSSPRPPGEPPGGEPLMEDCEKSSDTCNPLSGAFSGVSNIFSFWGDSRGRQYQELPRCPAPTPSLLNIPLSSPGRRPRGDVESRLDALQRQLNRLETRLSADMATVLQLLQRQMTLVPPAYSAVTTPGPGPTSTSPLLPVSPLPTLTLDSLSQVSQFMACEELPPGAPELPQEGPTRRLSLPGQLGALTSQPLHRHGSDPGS
row,SMILES,"hERG current change (%, negative = inhibition) at 10uM"
1,OC1(c2ccc(Cl)cc2)CN(c2ccccc2)C2=[N+]1CCS2.[Br-] (stereo not drawn),-50.4%
2,CCOc1ccccc1-n1nnnc1SCC(=O)NCc1ccco1,5.25%
3,COc1ccc(Br)cc1CN(C)C(=O)Cc1ccc(S(=O)(=O)N2CCOCC2)s1,-70.4%
4,CC1CCC2(CC1)NC(=O)N(CC(=O)N(Cc1ccccc1)C(C)(C)C)C2=O (stereo not drawn),10.6%
5,CN(CCc1ccccn1)C1CCCN(S(=O)(=O)c2ccc(F)c(Cl)c2)C1 (stereo not drawn),-48%
6,CCn1cc(C(=O)NCc2cccs2)c(=O)c2cc(S(=O)(=O)N3CCOCC3)ccc21,-20.3%
7,C=CCN1C(=O)C(Cc2ccc(F)cc2)S/C1=N/N=C/c1cccs1 (stereo not drawn),-9.46%
8,O=C(CN1C(=O)CSc2ccc(S(=O)(=O)N3CCOCC3)cc21)NCCCN1CCCCC1,18%
9,CCOC(=O)c1ccc(CN2Cc3ccccc3C2=O)cc1,2.17%
10,COc1ccc(C(CNC(=O)c2oc3ccc(F)cc3c2C)N2CCCCC2)cc1 (stereo not drawn),-59.9%
11,O=C(Nc1cccc(Cl)c1N1CCCC1)c1ccc([N+](=O)[O-])o1,9.6%
12,COc1cc(C(=O)Nc2ccccc2N2CCN(S(C)(=O)=O)CC2)cc(OC)c1OC,-29.9%
13,Br.COc1ccc(C2=CSC3=NCCN23)cc1F,-13.9%
14,O=C(CSc1ncn[nH]1)Nc1cccc2ccccc12,3.88%
15,O=c1cc2c(nn1Cc1ccc(F)cc1)-c1ccccc1CC2,-61.3%
16,CCOC(=O)C1CCCN(C(c2ccccn2)c2c(C)[nH]c3ccccc23)C1 (stereo not drawn),-54.3%
17,CCOc1ccc(C(C)=O)cc1CSc1nc(C)cc(C)n1,-6.21%
18,Cc1ccc(/C=C/C(=O)N2CCCC(C(N)=O)C2)o1 (stereo not drawn),-8.59%
19,Cl.c1ccc2c(Nc3nc(N4CCOCC4)c4ccccc4n3)cccc2c1,-6.79%
20,CCCn1ncc(CN2CCC(N3CCC(C(=O)N4CCOCC4)CC3)CC2)c1C,14.4%
21,CCCCCn1c(CN2CCN(c3cccc(Cl)c3)CC2)nc2c1c(=O)n(C)c(=O)n2C,-35.3%

row,SMILES,"hERG current change (%, negative = inhibition) at 10uM"
1,Cc1ccc(Oc2nnc(-c3ccc(C)cc3)c3ccccc23)cc1,2.75%
2,CCOCCCn1c(SCC(=O)NC2CCCC2)nc2ccccc2c1=O,-1.74%
3,CNC(=O)/C(C#N)=C/c1ccc(-c2ccccc2[N+](=O)[O-])o1,8.72%
4,Cc1cc2c(C)nc(Cc3ccccc3)nc2o1,14.7%
5,CC(Oc1ccc2c(-c3ccccc3)cc(=O)oc2c1)C(=O)NCc1ccccn1 (stereo not drawn),-50.9%
6,O=C(NCCN1CCOCC1)c1ccccc1-c1ccccc1,0.439%
7,CCc1nnc(NC(=O)c2cc(C)oc2C)s1,-10%
8,COc1ccc(NC(=O)CN2CCC(n3c(C)nc4cc(F)ccc43)CC2)c(OC)c1,-4.64%
9,CCC(C)Cn1c(C(C)O)nc2ccccc21 (stereo not drawn),0.00748%
10,COC(=O)C1=NN(c2ccc(OC)cc2)C2C(=O)N(c3ccccc3OC)C(=O)C12 (stereo not drawn),10.7%
11,NC1=NC(=Nc2ccc(Cl)cc2)c2ccccc21,-3.81%
12,O=C(CSc1cc([N+](=O)[O-])cc(S(=O)(=O)Cc2ccccc2)c1)NC1CC1,-9.88%
13,CCN1CCN(c2c(Cl)cccc2NC(=O)c2ccc(Br)o2)CC1,-73.6%
14,N#Cc1c(-c2ccccc2)nc(-c2ccncc2)[nH]c1=O,-71.5%
15,Cc1ccc(C(=O)NCC(=O)OCC(=O)c2ccc3c(c2)NC(=O)CO3)cc1,-60.6%
16,Cc1ccc(C)c(C(=O)CN2C(=O)NC3(CCC(C)CC3)C2=O)c1 (stereo not drawn),-18.3%
17,CN1CCN(CC(C)(C)NS(=O)(=O)c2ccc(Cl)cc2)CC1,-20.4%
18,COc1cc2c(cc1NC(=O)C(C)OC(=O)/C=C/c1ccc(OC(F)F)cc1)oc1ccccc12 (stereo not drawn),7.07%
19,COC(=O)c1[nH]c2ccc(C)cc2c1NC(=O)CN1CCC(C)CC1,-8.97%
20,Cc1cc(C)n(C(=O)c2cccc([N+](=O)[O-])c2)n1,-5.46%
21,Cc1ccc(S(=O)(=O)N(C)c2ccc(OCC(=O)NCc3ccco3)cc2)cc1,-44.8%
